Screening results: PubChem, National Center for Advancing Translational Sciences (NCATS)
Hits are enriched below; roughly 21% of the tested compounds scored in any of these assays.
DT40 TDP1 no CPT = qHTS for Inhibitors of human tyrosyl-DNA phosphodiesterase 1 (TDP1): qHTS in cells in absence of CPT; AID 686978, 2013; DT40 Tdp1-/- hTDP1 cells, no CPT, ATP luminescence, 48 h; 420,000 tested, 15% active; Potency, µM (top dose mostly 46.2 µM), usual class: inhibitors; further: nearly all actives have a fitted effect of over 55% in size
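Readout: luminescence from CellTiter-Glo after 30 min in the dark at RT. Cells: DT40 Tdp1-/- with stable hTDP1, 400/well. Exposure: compounds alone, ≥48 hr, 37 °C.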
IL1B secr inh = blocks inflammasome-driven IL-1 beta release; activity change, % at 57.5 µM; THP-1 LPS/ATP IL-1B secretion, AlphaLISA, 16 h; stronger effect = lower value; 360,000 tested, 4.7% active; AID 743279; in the data active means activity change below about -50%; inconclusive means mostly about -30% to -49%
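Secreted IL-1B measured by AlphaLISA bead assay after 16 h compound exposure of THP-1 cells; compounds (final up to 57.5 uM) added 1 h before LPS (250 ng/mL) and ATP (1.25 mM) stimulation; lower signal means less secretion.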
ELG1 DNA repair = inhibitors of ELG1-dependent DNA repair in HEK293T cells. HEK293T ELG1-luciferase reporter, luminescence, 16 h; DNA damage induced by 5-fluorouridine. Potency, µM (highest dose often 46.1 µM), most hits filed as inhibitors. 330,000 tested, 2.3% active. AID 504467; further: nearly all actives have a fitted effect of over 55% in size
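5-Fluorouridine DNA damage + compound/DMSO, 2,000 cells/well, 16 h, 37 °C/5% CO2. ONE-Glo, 30 min RT, luminescence. Readout = decrease in reporter signal.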
VP16 counter = inhibits Gal4-VP16 luciferase reporter, ROR gamma counter-screen. AID 2546. 310,000 tested, 3.5% active. Drosophila S2 Gal4-VP16 UAS-luciferase, luminescence, 20 h. Potency, µM (top dose mostly 53.6 µM), actives largely listed as inhibitors;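 further: Gal4-VP16 expression switched on by copper sulfate through the metallothionein promoter; nearly all actives have a fitted effect of over 50% in size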
TDP1 cell CPT = growth inhibition of DT40 Tdp1-/-;hTDP1 cells with camptothecin (screen for TDP1 inhibitors). chicken DT40 Tdp1-/-;hTDP1 cells + 20 nM CPT, ATP luminescence, 48 h. Potency, µM (doses to about 46.2 µM), usual class: inhibitors. 420,000 tested, 12% active; further: nearly all actives have a fitted effect of over 55% in size
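Chicken DT40 Tdp1-/- cells stably complemented with human TDP1 were seeded at 400 cells/well in medium containing 20 nM camptothecin, exposed to pin-transferred compounds, and grown at 37 °C for at least 48 hr. Viability was read as ATP luminescence.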
RORgamma inh = ROR gamma (mouse) transcription inhibition. P51450. AID 2551. 310,000 tested, 5.4% active. Potency, µM (top dose mostly 53.6 µM), actives largely listed as inhibitors. Drosophila S2 Gal4-RORgamma UAS-luciferase reporter, 20 h; further: nearly all actives have a fitted effect of over 60% in size
Target sequence (P51450 whole entry, looked up, the tested form may be a part): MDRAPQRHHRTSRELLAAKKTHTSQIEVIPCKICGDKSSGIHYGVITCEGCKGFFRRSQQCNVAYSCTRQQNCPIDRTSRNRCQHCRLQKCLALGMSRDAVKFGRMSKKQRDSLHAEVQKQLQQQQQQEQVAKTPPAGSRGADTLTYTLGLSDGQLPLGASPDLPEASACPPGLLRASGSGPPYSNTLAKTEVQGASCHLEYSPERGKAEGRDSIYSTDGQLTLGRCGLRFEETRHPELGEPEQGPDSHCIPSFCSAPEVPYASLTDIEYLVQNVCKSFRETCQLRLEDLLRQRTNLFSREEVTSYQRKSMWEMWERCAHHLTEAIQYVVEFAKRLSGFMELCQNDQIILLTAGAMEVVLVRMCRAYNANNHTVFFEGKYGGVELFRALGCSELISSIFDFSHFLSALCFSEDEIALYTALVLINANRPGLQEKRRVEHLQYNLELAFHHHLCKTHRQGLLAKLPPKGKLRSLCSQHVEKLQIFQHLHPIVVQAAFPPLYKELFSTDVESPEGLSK
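A Gal4/UAS one-hybrid system in insect cells: metallothionein-promoter Gal4–ROR gamma fusion plus Photinus luciferase reporter. Copper sulfate 700 uM final, 20 hr ambient incubation, luminescent detection after 10 min with reagent.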
Hits are given with their value; i = inactive; ? = inconclusive; nt = no result shown; [ ] = dose if it differs, or a comment. Unless noted, the call rests on the fitted dose curve; in most records, active means well fitted curve in the direction sought with a large enough effect; inconclusive means small, poorly fitted or top-dose-only effect, or another doubt; inactive means no such curve, though single readings can be large; an effect the other way counts as inactive or inconclusive.

SMILES | DT40 TDP1 no CPT | IL1B secr inh | ELG1 DNA repair | VP16 counter | TDP1 cell CPT | RORgamma inh
Cc1c(C2CCN(CCc3ccccc3)CC2)noc1-c1ccc(Cl)cc1 | 9.2µM | nt | nt | ? | 12µM | i
Cc1nc(NC(=O)CSc2nccn2C)sc1C(=O)N(C)C | i | i | ? | i | i | i
CC(=O)Nc1ccc(S(=O)(=O)Nc2cccc(-c3nc4cc(C)ccc4o3)c2)cc1 | 20.6µM | i | nt | nt | 20.6µM | nt
O=C(/C=C/c1ccc(O)c(O)c1)c1ccc(O)cc1O | nt | nt | nt | i | nt | i
CCOc1ccc(NCc2nnc(SCC(=O)Nc3nc(-c4ccccc4)cs3)n2-c2ccccc2)cc1 | 23µM | i | i | i | ? | i
COc1ccc(Cl)cc1Cn1c(C)c(C(=O)NCc2ccccc2C(F)(F)F)sc1=O | i | i | nt | nt | i | nt
COc1cc(OC)c(NC(=O)COCc2cc(-c3cccs3)on2)cc1Cl | ? | nt | nt | nt | i | nt
O=C(Nc1cccc(Cl)c1)OCCOC(=O)Nc1cccc(Cl)c1 | 21µM | ? | nt | nt | ? | nt
CNc1cncc(-c2ccc(C)cc2)n1 | i | i | nt | nt | i | nt
CCC(=O)O[C@@]1(C(=O)CCl)[C@@H](C)C[C@@H]2[C@H]3CCC4=CC(=O)C=C[C@@]4(C)[C@]3(F)[C@@H](O)C[C@@]21C | nt | nt | nt | i | nt | ?
Cc1cc(C(F)(F)F)c(C#N)c(SCC(=O)Nc2nc3cc(Br)ccc3s2)n1 | i | -145.9 | ? | ? | i | i
Cc1ccc(S(=O)(=O)N2CCCC(C(=O)NCCc3ccc(Cl)cc3)C2)cc1 (stereo not given) | ? | i | nt | nt | ? | nt
COc1ccc(C2=Nc3ccccc3N(C(=O)c3ccc(C)cc3)C2C(=O)Nc2c(C)cccc2C)cc1 (stereo not given) | ? | i | nt | nt | ? | nt
CCOC(=O)c1ccc(Oc2nc(NC(C)(C)C)nc(N(C)C)n2)cc1 | 21µM | i | ? | i | 13µM | i
O=C(NCc1ccccc1)c1ccc2c(c1)N(Cc1ccccc1)C(=O)c1ccccc1S2(=O)=O | ? | nt | nt | nt | i | nt
COc1ccc(C(=O)Nc2nc3cc4c(cc3s2)OCCO4)c(OC)c1 | ? | ? | ? | 0.398µM | ? | 0.0282µM
CN1CCN(c2ccc(NC(=O)c3sc4ccccc4c3Cl)cc2)CC1 | 13µM | ? | ? | i | 12µM | i
O=C(CSc1ccc(-c2ccco2)nn1)Nc1ccccc1F | i | i | ? | i | ? | i
CN1CCN(c2ccnc(N(C)CCCCCCN)n2)CC1 | ? | nt | nt | nt | 13µM | nt
O=c1cc(C(F)(F)F)[nH]c2ccccc12 | 21µM | i | ? | i | ? | i
CCOc1cc(C)nc(N2CCC(C(=O)NC3CC3)CC2)n1 | i | i | nt | nt | i | nt
COc1ccc(C(=O)OCc2cc(=O)oc3cc(C)ccc23)cc1S(=O)(=O)N1CCOCC1 | ? | i | nt | nt | i | nt
CC(C)NC(=O)COc1cccc2ccccc12 | i | i | i | i | i | i
Cc1ccc2oc(C(=O)N(C)Cc3ccc(C)o3)c(C)c2c1 | 16µM | i | ? | i | 8.2µM | i
CC(C)c1ccc(NC(=O)c2cc3c(=O)[nH]c4ccccc4c3n2C)cc1 | 15µM | nt | nt | nt | 6.5µM | nt
SMILES | DT40 TDP1 no CPT | IL1B secr inh | ELG1 DNA repair | VP16 counter | TDP1 cell CPT | RORgamma inh
CCC(=O)Nc1nonc1-c1nc2ccccc2n1CC(C)C | 23.1µM | i | ? | i | 23.1µM | ?
O=C(CCS(=O)(=O)c1cc(Br)cc2c1N(C(=O)C1CC1)CC2)N1CCN(c2ccccc2)CC1 | i | nt | nt | nt | i | nt
COc1ccc(C(=O)NCCNc2nc3cc(C)cc(C)c3cc2C#N)c(OC)c1 | ? | i | nt | nt | ? | nt
CC(C)Cn1cc(NC(=O)Nc2cccc(C(F)(F)F)c2)c2ccccc2c1=O | ? | nt | nt | nt | 20.6µM | nt
Cc1ccc(NC(=O)CCOc2ccccc2C)cc1C | ? | ? | i | i | i | i
CCOC(=O)C1CCN(C(=O)CN2c3ccc(C(C)C)cc3-c3ccccc3S2(=O)=O)CC1 | ? | nt | nt | nt | 21µM | nt
O=C(NCc1ccccc1)c1nn(-c2ccccc2)nc1CO | ? | nt | nt | nt | i | nt
CCCOc1ccc(Cn2c(=O)oc3ccc(C)cc32)cc1 | i | i | i | i | i | i
NC(Cc1ccc(C(F)(F)F)cc1)c1csc(NC(=O)Nc2ccccc2Cc2ccccc2)n1 (stereo not given) | 23.1µM | -60.6 | nt | nt | ? | nt
C#CCOCCOCCOCCNc1nc(N2CCN(C(=O)CCCCCCCCCCNC(=O)[C@@H](CCSC)n3cc(CCO)nn3)CC2)nc(N2CCN(C(=O)CCCCCCCCCCNC(=O)[C@H](CCC(=O)O)n3cc(CCCCCN)nn3)CC2)n1 | i | -52.8 | i | nt | i | nt
Cc1nn(-c2ccccc2)c(C)c1/C=N/NC(=O)c1cccs1 | 14.6µM | i | ? | ? | 9.2µM | ?
CSCC[C@H](N)C(=O)N[C@@H](CCCN=C(N)N)C(=O)N[C@@H](Cc1ccccc1)C(=O)N[C@@H](Cc1ccccc1)C(=O)N[C@H](C(=O)O)C(C)C | nt | nt | nt | i | nt | i
O=C(c1ccncc1)N1CCC2(CC1)CCN(c1ccccn1)CC2 | ? | nt | nt | i | i | i
CCN1C(=O)[C@H]2[C@H]3[C@H](O)[C@H](O)C/C(=N/O[C@@H]4O[C@@H](COC(C)=O)[C@@H](OC(C)=O)[C@@H](OC(C)=O)[C@H]4OC(C)=O)[C@H]3CC[C@@H]2C1=O | nt | nt | nt | i[10 µM] | nt | i[10 µM]
COc1ccc(COC(=O)N/N=C2/C[C@@H](O)[C@@H](O)[C@@H]3[C@@H]4C(=O)N(c5cccc(Oc6ccccc6)c5)C(=O)[C@H]4CC[C@@H]23)cc1 | nt | nt | nt | i[10 µM] | nt | i[10 µM]
CN(C)C(=O)CCc1ccc2c3c([nH]c2c1)[C@]1(C)[C@@H](C(=O)N2CCCCC2)C[C@H](CC(=O)NCc2ccco2)C(=O)N1CC3 | i | i | i | nt | i | nt
O=C(c1ccc(CS(=O)c2cccc(Cl)c2)o1)N1CCCCCC1 (stereo not given) | 23.1µM | i | i | i | i | ?
COc1ccccc1C(=O)NCCN1CCCC1 | i | i | nt | nt | i | nt
CN(C)CCN(C(=O)c1cccs1)c1nc2cc3c(cc2s1)OCCO3 | 23.1µM | i | ? | i | ? | i
CN(C)c1ccc(Nc2nc3ccccc3n3nnnc23)cc1 | 23.1µM | nt | nt | nt | ? | nt
COc1cccc(NC(=O)c2sc3nc(N4CCOCC4)c4c(c3c2N)CCCC4)c1 | 23µM | i | i | i | 26µM | i
Cc1ccc(NC(=O)c2ccc(NCCCN3CCC(C)CC3)c([N+](=O)[O-])c2)c(C)c1 | 16µM | ? | i | i | ? | i
COc1ccccc1CN(C)C(=O)C(c1ccccc1)c1ccccc1 | 13µM | -82.2 | ? | i | 16.4µM | ?
Oc1ccccc1-c1nc(NCc2ccccc2)c2ccccc2n1 | ? | i | i | i | i | i
O=C(CCCn1c(=O)c2sccc2n(Cc2ccc(F)cc2Cl)c1=O)NCc1ccc2c(c1)OCO2 | i | nt | nt | nt | i | nt
O=C(c1ccncc1)N1CCC2(CCCN(c3ccccc3)C2)CC1 | i | nt | nt | i | i | i
